Data as given in PubChem BioAssay AID1159580 (chemical genetic matrix, 2015).
Values joined by “and” are separate entries in the source; they are usually repeats but may differ in a detail not shown here. Equal entries are not always repeated. The whole screen tested about 5,500 compounds, of which about 2,000 (36%) were called active. Not shown: some 18% with an inconclusive outcome. This is one part of the list. Unmarked numbers belong to inactive results. Rule as the data show it: active = normalized growth mostly below about 0.91 (no sharp cut-off); inconclusive = no clear call, values can overlap the other calls; inactive = mostly above about 0.92.

Test: chemical genetic growth profiling, strain panel (AID 1159580);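 also: tested at 20 µM; growth read once vehicle control cultures reached saturation at 30 °C; 1 = growth at the plate median or of vehicle wells; lower values mean less growth of the strain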
Settings: S. cerevisiae deletion strains, growth OD

SMILES: COc1cc(O)c(C(=O)O)c(O)c1
- normalized growth (locus YAL013W, strain DEP1, stronger effect = lower value): 1
- normalized growth (locus YAL021C, strain ccr4, stronger effect = lower value): 0.992
- normalized growth (locus YAL026C, strain drs2, stronger effect = lower value): 0.995
- normalized growth (locus YAL030W, strain snc1, stronger effect = lower value): 0.99
- normalized growth (locus YBL061C, strain skt5, stronger effect = lower value): 1
- normalized growth (locus YBR009C, strain hhf1, stronger effect = lower value): 1
- normalized growth (locus YBR021W, strain FUR4, stronger effect = lower value): 1.02
- normalized growth (locus YBR023C, strain chs3, stronger effect = lower value): 0.998
- normalized growth (locus YBR171W, strain sec66, stronger effect = lower value): 0.971
- normalized growth (locus YBR229C, strain ROT2, stronger effect = lower value): 0.995
- normalized growth (locus YBR231C, strain swc5, stronger effect = lower value): 1
- normalized growth (locus YBR279W, strain paf1, stronger effect = lower value): 0.998
- normalized growth (locus YCL011C, strain gbp2, stronger effect = lower value): 0.988
- normalized growth (locus YCL016C, strain dcc1, stronger effect = lower value): 0.991
- normalized growth (locus YCL029C, strain bik1, stronger effect = lower value): 1.01
- normalized growth (locus YCL061C, strain MRC1, stronger effect = lower value): 0.979
- normalized growth (locus YCL069W, strain vba3, stronger effect = lower value): 0.99
- normalized growth (locus YCR088W, strain abp1, stronger effect = lower value): 0.984
- normalized growth (locus YDL005C, strain med2, stronger effect = lower value): 0.976
- normalized growth (locus YDL035C, strain GPR1, stronger effect = lower value): 1.02
- normalized growth (locus YDL040C, strain nat1, stronger effect = lower value): 0.999
- normalized growth (locus YDL074C, strain BRE1, stronger effect = lower value): 1.02
- normalized growth (locus YDL101C, strain DUN1, stronger effect = lower value): 1
- normalized growth (locus YDL134C, strain PPH21, stronger effect = lower value): 1
- normalized growth (locus YDL185W, strain tfp1, stronger effect = lower value): 0.949
- normalized growth (locus YDL192W, strain arf1, stronger effect = lower value): 1.02
- normalized growth (locus YDR001C, strain nth1, stronger effect = lower value): 0.98
- normalized growth (locus YDR069C, strain doa4, stronger effect = lower value): 1.01
- normalized growth (locus YDR101C, strain arx1, stronger effect = lower value): 1.01
- normalized growth (locus YDR137W, strain rgp1, stronger effect = lower value): 0.974
- normalized growth (locus YDR150W, strain NUM1, stronger effect = lower value): 1
- normalized growth (locus YDR159W, strain sac3, stronger effect = lower value): 1.01
- normalized growth (locus YDR162C, strain NBP2, stronger effect = lower value): 1.01
- normalized growth (locus YDR195W, strain ref2): 0.987
- normalized growth (locus YDR297W, strain sur2, stronger effect = lower value): 1
- normalized growth (locus YDR318W, strain mcm21, stronger effect = lower value): 1.02
- normalized growth (locus YDR334W, strain swr1, stronger effect = lower value): 0.999
- normalized growth (locus YDR335W, strain msn5, stronger effect = lower value): 0.992
- normalized growth (locus YDR388W, stronger effect = lower value): 1
- normalized growth (locus YDR392W, strain spt3, stronger effect = lower value): 1.01
- normalized growth (locus YDR502C, strain sam2, stronger effect = lower value): 0.998
- normalized growth (locus YEL003W, strain gim4, stronger effect = lower value): 1
- normalized growth (locus YEL037C, strain rad23, stronger effect = lower value): 0.985
- normalized growth (locus YEL061C, strain CIN8 (second series), stronger effect = lower value): 0.981
- normalized growth (locus YEL061C, strain CIN8, stronger effect = lower value): 1
- normalized growth (locus YER015W, strain faa2, stronger effect = lower value): 0.99
- normalized growth (locus YER016W, strain bim1, stronger effect = lower value): 0.989
- normalized growth (locus YER110C, stronger effect = lower value): 1.02
- normalized growth (locus YER111C, strain swi4, stronger effect = lower value): 0.987
- normalized growth (locus YER155C, strain BEM2 (second series), stronger effect = lower value): 0.978
- normalized growth (locus YER155C, strain BEM2, stronger effect = lower value): 0.987
- normalized growth (locus YER167W, strain BCK2, stronger effect = lower value): 1.03
- normalized growth (locus YFR010W, strain ubp6, stronger effect = lower value): 1.01
- normalized growth (locus YGL078C, strain dbp3, stronger effect = lower value): 0.973
- normalized growth (locus YGL086W, strain mad1, stronger effect = lower value): 1.01
- normalized growth (locus YGL167C, strain pmr1, stronger effect = lower value): 0.989
- normalized growth (locus YGL173C, strain kem1, stronger effect = lower value): 0.997
- normalized growth (locus YGL227W, strain vid30, stronger effect = lower value): 0.982
- normalized growth (locus YGL240W, strain doc1, stronger effect = lower value): 0.995
- normalized growth (locus YGL248W, strain PDE1, stronger effect = lower value): 1.01
- normalized growth (locus YGL253W, strain hxk2, stronger effect = lower value): 0.979
- normalized growth (locus YGR078C, strain PAC10, stronger effect = lower value): 1.01
- normalized growth (locus YGR135W, strain pre9, stronger effect = lower value): 1.01
- normalized growth (locus YGR229C, strain SMI1, stronger effect = lower value): 1.02
- normalized growth (locus YGR252W, strain gcn5, stronger effect = lower value): 1
- normalized growth (locus YHR013C, strain ard1, stronger effect = lower value): 0.998
- normalized growth (locus YHR027C, strain rpn1, stronger effect = lower value): 0.978
- normalized growth (locus YHR030C, strain SLT2, stronger effect = lower value): 0.996 and 0.881
- normalized growth (locus YHR079C, strain IRE1 (second series), stronger effect = lower value): 1.01
- normalized growth (locus YHR079C, strain IRE1, stronger effect = lower value): 0.839 (active)
- normalized growth (locus YHR094C, strain hxt1, stronger effect = lower value): 0.997
- normalized growth (locus YHR129C, strain ARP1, stronger effect = lower value): 0.991
- normalized growth (locus YHR142W, strain chs7, stronger effect = lower value): 1.01
- normalized growth (locus YHR200W, strain rpn10, stronger effect = lower value): 1
- normalized growth (locus YIL066C, strain RNR3, stronger effect = lower value): 0.993
- normalized growth (locus YIL073C, strain SPO22, stronger effect = lower value): 1.09
- normalized growth (locus YIL125W, strain kgd1, stronger effect = lower value): 0.979
- normalized growth (locus YIR030C, strain dcg1, stronger effect = lower value): 1.01
- normalized growth (locus YJL092W, strain hpr5, stronger effect = lower value): 0.966
- normalized growth (locus YJL095W, strain BCK1 (second series), stronger effect = lower value): 0.998
- normalized growth (locus YJL095W, strain BCK1, stronger effect = lower value): 1 and 0.914
- normalized growth (locus YJL115W, strain asf1, stronger effect = lower value): 0.979
- normalized growth (locus YJL129C, strain trk1, stronger effect = lower value): 1
- normalized growth (locus YJL134W, strain LCB3, stronger effect = lower value): 0.993
- normalized growth (locus YJL154C, strain vps35, stronger effect = lower value): 0.976
- normalized growth (locus YJL164C, strain tpk1, stronger effect = lower value): 1.02
- normalized growth (locus YJL166W, strain qcr8, stronger effect = lower value): 1
- normalized growth (locus YJL168C, strain set2, stronger effect = lower value): 0.993
- normalized growth (locus YJL187C, strain SWE1 (second series), stronger effect = lower value): 1.01
- normalized growth (locus YJL187C, strain SWE1, stronger effect = lower value): 0.996
- normalized growth (locus YJR043C, strain POL32, stronger effect = lower value): 1.04
- normalized growth (locus YJR066W, strain TOR1, stronger effect = lower value): 0.841
